# A selection: hits, their analogues and other compounds. The true share with any hit is near 1.7%.
# beta cell repl – induces beta-cell replication in MIN6 cells; MIN6 cells proliferation, ATPlite luminescence, 48 h; cells starved in 0.2% serum; 100% = growth in 10% serum; proliferation, % at 10 µM; 330,000 tested, 0.29% active;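 active means compounds whose signal lies at least 3.5 SD above the mean of all wells on their plate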;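 further: 0% = DMSO-treated cells in low-serum medium and 100% = 10% serum control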
# CHT inh – inhibitors of human choline transporter CHT; CHT-expressing cells, membrane potential dye, choline response; active compounds read low; B-score at 10 µM; 310,000 tested, 0.86% active; AID 488975;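 active means B-score over 3 SD under the library average, and starting fluorescence ratio not unusually high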;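 further: choline stimulus applied at its EC90 after an EC20 pre-addition; B-score computed on integrated fluorescence ratio after choline addition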
# Target sequence (Q9GZV3 whole entry, looked up): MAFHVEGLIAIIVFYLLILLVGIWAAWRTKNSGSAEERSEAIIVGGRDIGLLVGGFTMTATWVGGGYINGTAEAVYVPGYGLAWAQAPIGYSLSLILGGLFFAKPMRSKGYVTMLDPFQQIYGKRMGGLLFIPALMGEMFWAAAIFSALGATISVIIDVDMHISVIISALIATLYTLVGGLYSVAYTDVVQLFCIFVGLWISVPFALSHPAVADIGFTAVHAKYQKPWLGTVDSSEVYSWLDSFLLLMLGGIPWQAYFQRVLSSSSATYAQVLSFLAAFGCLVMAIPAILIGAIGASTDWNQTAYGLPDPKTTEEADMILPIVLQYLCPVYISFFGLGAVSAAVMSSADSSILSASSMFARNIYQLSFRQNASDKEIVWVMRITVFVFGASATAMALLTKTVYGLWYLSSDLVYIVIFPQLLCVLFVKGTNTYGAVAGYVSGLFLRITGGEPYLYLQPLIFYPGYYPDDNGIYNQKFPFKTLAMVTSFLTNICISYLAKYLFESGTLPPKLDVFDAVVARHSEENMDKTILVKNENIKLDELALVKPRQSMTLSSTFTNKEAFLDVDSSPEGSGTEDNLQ
# CHT PAM – human CHT allosteric activation | CHT-expressing cells, membrane potential dye, choline EC20; active compounds read high; LV-AA mutant CHT in HEK293 cells | B-score at 10 µM | Q9GZV3 | AID 488977 | 310,000 tested, 0.49% active;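 active means initial fluorescence not abnormally high and integrated response B-score, plate-corrected, over 3 SD above library mean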
# TAG inh – triacylglycerol accumulation inhibition; AID 651582; 230,000 tested, 0.66% active; H9c2 cells, Nile Red lipid (TAG) fluorescence; cells loaded with 200 µM oleic acid; inhibition, % at 12.5 µM;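 active means pattern-corrected inhibition of lipid staining of at least 50% with the nuclear-stain viability signal not falling by more than 50%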;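 further: 0% = DMSO wells and 100% = triacsin C control wells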
# CHT activ conf – confirmation of human choline transporter (CHT) activators | activation, % at 10 µM | AID 504833 | CHT-expressing cells, membrane potential dye fluorescence (FDSS); % of choline EC20–EC90 response window; HEK293 expressing CHT LV-AA mutant; choline added at its EC20 | 2,500 tested, 91% active | shares compounds with CHT PAM;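 active means primary screen active, with duplicate mean activation above negative control mean plus 3 SD, cut at about 11% in these data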
# HEK293 MP dye – CHT activator counter-screen hit in parental HEK293 cells. shares compounds with CHT PAM. membrane potential dye fluorescence (FDSS); measured after EC20 choline addition. ratio readout change at 10 µM, hits read low. 2,500 tested, 62% active;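 active means duplicate-averaged ratio beyond 3 SD from buffer wells, up or down, though filed actives are nearly all decreases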
# * hit, by the source's call; i = inactive; . = not tested or not shown.
SMILES,beta cell repl,CHT inh,CHT PAM,TAG inh,CHT activ conf,HEK293 MP dye
Cc1cccc2c(=O)cc(C)n(CC(=O)N3CCOCC3)c12,1,i,10*,-9,47*,i
C1CCC(c2nn3c(-c4n[nH]c5c4CCC5)nnc3s2)CC1,-1,i,i,12,.,.
CCC1=[N+](CC(=O)c2ccc(Br)cc2)CCn2c(C)ccc21,-6,i,i,-7,.,.
COc1ccc(C(=O)NC2CCCN(Cc3ccccc3F)C2)c(OC)c1OC (centres undefined),-2,i,i,.,.,.
O=S(=O)(Cc1ccccc1)NCCc1cccc(Cl)c1,-1,i,i,-1,.,.
O=C(Nc1ccc2ccccc2n1)Nc1cccs1,-2,i,i,10,.,.
COc1cccc(/C=N/NC(=O)c2ccc(=O)n(C)c2)c1OC,-1,i,6.3*,.,14*,-32*
COc1cc(Cl)ccc1OCc1cc(C(=O)NCCCN2CCCC2=O)no1,-2,i,i,.,.,.
OCCC1CN(Cc2ccon2)CCN1CCc1ccccc1 (centres undefined),-3,i,i,8,.,.
COc1ccccc1N(C)S(=O)(=O)c1ccc(C(=O)OCC(=O)c2c[nH]c3ccccc23)cc1,-3,i,i,.,.,.
N=c1c(C(=O)NC2CCCC2)cc2c(=O)n3ccccc3nc2n1CCN1CCOCC1,2,i,i,15,48*,-38*
CCN(CC)S(=O)(=O)c1cc(C(=O)OCC(=O)Nc2cccc(S(=O)(=O)N(C)C)c2)ccc1F,3,i,15*,2,22*,i
Cc1ccccc1/C=N/Nc1nc2ccccc2c(=O)n1O,-2,i,i,13,.,.
COC(=O)CCCC1=CC2=C(c3ccccc3)C(=O)C(C)(OC(=O)C3CCCC3)C(=O)C2=CN1C1CC1 (centres undefined),-1,i,10*,-4,0,i
C[C@H]1CC[C@H]2C(=O)N3[C@H](c4cccc(N5CCCC5=O)c4)[C@@H](C)CC[C@H]3C(=O)N2[C@@H]1c1cccc(N2CCCC2=O)c1,-2,i,i,.,.,.
COc1ccc(C)cc1Nc1n[n+](-c2ccccc2)c(-c2ccc(OC)c(OC)c2OC)s1,-8,i,9.9*,-10,15*,i
Cc1c(NS(=O)(=O)c2ccc3c(c2)Cc2ccccc2-3)c(=O)n(-c2ccccc2)n1C,-3,i,i,-1,.,.
CCn1cc(C(=O)OCC(=O)OC2CC(C)CCC2C(C)C)c(=O)c2ccc(C)nc21 (centres undefined),-5,i,i,-2,31*,i
Cc1csc2c(NCCCN3CCOCC3)ncnc12,-1,i,i,-2,41*,-38*
c1ccc2c(c1)N1CCN=C1N2CCN1CCCCC1,-2,i,9.8*,11,80*,-80*
CCOc1cc(/C=C/C(=O)N(CC)CC(=O)NCc2cccs2)cc(Cl)c1OC,-2,i,i,39,.,.
CC1(C)CC(N2CCCC2)=CC(=[N+]2CCCC2)C1,-6,i,8.6*,.,58*,-34*
COC(C(=O)Nc1ccnn1C1CCN(Cc2ccc(Cl)s2)CC1)c1ccccc1 (centres undefined),3,i,i,.,.,.
Cc1nc(CSc2nc3[nH]ncc3c(=O)n2-c2ccccc2)cs1,1,i,i,-6,.,.
O=C(N[C@@H]1CCC(=O)N(CC[C@H](Oc2ccccc2)c2ccccc2)CC1)OCc1ccccc1,-3,i,i,-13,25*,i
SMILES,beta cell repl,CHT inh,CHT PAM,TAG inh,CHT activ conf,HEK293 MP dye
Cc1nc(C)c(-c2csc(Nc3cccnc3)n2)s1,-1,i,i,.,35*,-34*
c1ccc2c(SCc3cn4ccccc4n3)nncc2c1,3,i,7.7*,5,39*,-37*
Cc1cc(N2CCOCC2)n2cc(-c3ccc(F)cc3)nc2n1,0,i,i,-11,31*,-21*
Cc1cccnc1C(NC(=O)C1CCN(CCCOc2ccc(F)cc2)CC1)c1ccccc1 (centres undefined),.,.,.,18,.,.
NC(N)=N/N=C/c1ccc2cccc(OCc3ccccc3)c2n1,-4,i,6.3*,32,14*,i
CCOC(=O)c1c(N=CN(C)C)c2cc([N+](=O)[O-])cnc2n1C,-2,i,i,3,38*,-46*
CCn1cnc2cc(NCc3ccncc3)ccc21,-2,i,i,.,49*,-38*
CC(Oc1ccccc1F)c1nnc(SCC(=O)Nc2ccc(N3CCOCC3)cc2)o1 (centres undefined),2,.,.,22,.,.
CCOC(=O)c1cnn(-c2sc(C(=O)OCC)c(C)c2C(=O)OCC)c1N,-3,i,6.6*,.,-3,i
COC(=O)CNC(c1ccccc1)c1cc(C)ccc1NC(=O)c1cccc(Cl)c1 (centres undefined),0,i,6.9*,-65,43*,i
CCC1=[N+](CC(=O)c2ccc(C)cc2)CCn2c(C)ccc21,0,i,i,.,32*,i
COc1ccc2nc(C)cc(N3CCOCC3)c2c1,-2,i,i,.,68*,-81*
CCc1cccc(CC)c1-n1c(SCC(=O)N2CCc3ccccc3C2)nnc1-c1cccnc1,-2,i,i,13,8,i
Cn1c(=O)n(C)c2cc([N+](=O)[O-])c(N3CCN(CCO)CC3)cc21,-4,i,9.3*,10,53*,-70*
COc1ccc(-c2ccc3[nH]c4c(c3c2)CCN2C(=O)[C@@H]([C@H](C)O)[C@@H](N(C)C(=O)Nc3ccccc3)C[C@@H]42)cc1,.,.,.,13,.,.
CCN(Cc1ccccc1)C(c1ccc(Cl)cc1)c1nnnn1C(C)(C)C (centres undefined),-5,i,7.2*,.,32*,i
OCCC1CN(Cc2cccn2-c2cccnc2)CCN1C1CCCC1 (centres undefined),0,i,i,5,.,.
COc1ccc(C(C)=O)cc1COC(=O)CSCC(=O)Nc1ccc(C)cc1,0,i,i,-1,.,.
CCc1ccc(N2CCN(C(=O)N3CCOCC3)CC2)cc1,0,i,i,-6,.,.
CC1(C)Cc2c(sc3c2C2=NCCN2C=N3)CO1,1,i,9.3*,39,75*,-63*
CCN1CCC[C@H]1CNCCCn1cnc2c(SC)ncnc21,.,.,.,14,.,.
Cc1cccc(NC(=O)CNC(=O)CSc2nc(N)cc(N)n2)c1C,-3,.,.,-20,.,.
COc1ccc2c(c1)c1ncn(CCN3CCCC3)c(=O)c1n2C,0,i,6.5*,.,45*,-24*
CCN(CC)CCSc1nnc2c3ccccc3n(CCc3ccccc3)c2n1,-5,i,8.5*,.,31*,-35*
O=C(Nc1ccc(C(=O)N2CCOCC2)cc1)c1ccccc1Cl,.,.,.,-4,.,.

# Source: PubChem (several laboratories)
